This is one part of a sample in which hits are shown more often than they occur.
Pf Dd2 growth = Plasmodium falciparum Dd2 growth inhibition. P. falciparum Dd2 growth, SYBR Green, 72 h. Potency, µM (doses to about 28.9 µM), actives largely listed as inhibitors. 4.3% of 120,000 active. AID 1347417; active means well fitted inhibition curve with a large enough effect; further: nearly all actives have a fitted effect of over 65% in size
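Readout: SYBR Green fluorescence, 485 nm excitation, 535 nm emission, after ~16 h lysis at 37C. Before that, Dd2-infected red cells (2.5% hematocrit) grew 72 h with compound, 29 uM top final concentration.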
Numbers stand for hits; i = inactive; [ ] = remark or other dose.

SMILES	Pf Dd2 growth
Cc1cccc(CSc2nc3c([nH]c4ccccc43)c(=O)n2C)c1	i
COc1ccccc1C(=O)N1CC(Oc2ccc(F)cc2C)C1	i
COc1ccc(C)cc1NC(=O)N1CCC(CN2CCC(C)CC2)CC1	i
Cc1ccccc1Cn1c(CCCNC(=O)C2CCCCC2)nc2ccccc21	i
O=C(Nc1ccc(F)c(Cl)c1)C1=NO[C@@H]2CN(Cc3cccnc3)C[C@H]12	i
CC(=O)c1ccc(NC(=O)c2nc(-c3ccccc3)n(-c3ccc(Cl)cc3)n2)cc1	i
O=C(c1cccs1)N1CCOC(CCc2ccccc2)C1 (configuration not stated)	i
COc1cccc(N2C(=O)NC(=NC3CCCCC3)C23CCCN(Cc2ccc(F)cc2)C3)c1 (configuration not stated)	12.6µM
CN1C(=O)C2(CCN(C(=O)c3cccc(F)c3)C2)c2ccccc21 (configuration not stated)	i
COCc1nc(C2CCCN(C(=O)c3cccc(C)c3)C2)no1 (configuration not stated)	i
O=C(NCc1cccc(F)c1)N1CC(c2nnc(-c3ccncc3)o2)C2(CCOCC2)C1 (configuration not stated)	i
OCCOCCn1cnc(-c2ccccc2)c1-c1ccc(-n2cccn2)cc1	i
CC1=C[C@@H](CNC(=O)CN(C)C)[C@H](C(C)C)C[C@H]1Cc1nc2ccccc2[nH]1	i
COCC(=O)N[C@@H]1CN(C(=O)CCCc2ccccc2)CC[C@@H]1c1nc(C)no1	i[5.79 µM]
CC(C)n1cnnc1CN(C)c1nc(N)nc2nc[nH]c12	i
O=C(Cn1cc(C(=O)c2ccco2)c2ccccc21)Nc1ccc(Br)cc1	i
COc1ccc(C2Cn3nnc(-c4noc(Cc5ccccc5C)n4)c3CO2)cc1 (configuration not stated)	i
CC(=O)N1CC2(Cc3ccccc31)CN(C(=O)Cc1ccc(F)cc1)C2	i
CCCS(=O)(=O)N1CCC(c2noc(-c3ccccc3)n2)C1 (configuration not stated)	i[5.79 µM]
c1ccc(-c2noc(-c3cncnc3Nc3ccc4c(c3)OCCO4)n2)cc1	i
Cc1ccc(CNC(=O)N2CCCN(C(=O)C3CC3)C(c3ccccc3)CC(=O)NCC2)cc1 (configuration not stated)	i
Cc1noc(C)c1S(=O)(=O)N1CCC(c2noc(-c3cccnc3)n2)C1 (configuration not stated)	i[5.79 µM]
Cc1ccc(C)c(CN2C(=O)C(=O)c3ccccc32)c1	i
O=C(Nc1ccccc1Cl)N1CCC2(CC1)Oc1ccccc1C(=O)N2Cc1ccc(F)cc1	14µM
Cc1nn(-c2ccccc2)nc1C(=O)N[C@H](C)c1onc(-c2ccc(F)cc2)c1C(=O)O	i
SMILES	Pf Dd2 growth
C#CCNC(=O)C[C@@H]1O[C@H](CNC(=O)c2cccc(F)c2)[C@@H](O)[C@H]1O	i
CCn1nccc1C(=O)N1CCC(Nc2nccnc2OC)CC1	i[5.79 µM]
O=C(CN1CCCc2nc(C3CC3)ncc2C1=O)NCCCn1cccn1	i
O=C(c1cn(CCOc2ccccc2F)c2ccccc12)C1CCCCC1	i
CC(C)Oc1ccc(C(=O)N2CCC3(CC2)C(=O)N(C)c2ccccc23)cc1	8.9µM
CCC(=O)N1CCc2cc(CNC(=O)c3ccc(C#N)cc3)ccc21	i
CC(=O)N[C@H](C)c1onc(-c2ccc(Cl)cc2)c1C(=O)O	i
CC(C)c1ccc(CN(Cc2ccco2)c2cnc(S(C)(=O)=O)nc2C(=O)Nc2ccc(F)cc2)cc1	11µM
OC1(CN2CCC(OCc3ccccn3)CC2)CNCCOC1 (configuration not stated)	i
Cc1nn2c(c1-c1ccccc1OCc1ccccc1)N(C(=O)C(C)C)CCC2	i
O=C(C[C@@H]1O[C@H](CNC(=O)Nc2ccccc2)[C@@H](O)[C@H]1O)NC1CC1	i
COCC1CCN(Cc2cn(-c3ccccc3C)nc2-c2ccc(OC)c(F)c2)CC1	10µM
COc1ccc(C(C)NC(=O)Cn2c(C)cc3nc4n(c(=O)c32)CCCCC4)cc1 (configuration not stated)	i
CNC(=O)[C@@H]1C[C@H](n2cc(-c3ccc(CN4CC[C@@H](O)C4)cc3)nn2)CN1	i
COc1ccc(C(=O)NCC(c2ccc(Cl)cc2)N2CCCCC2)cc1 (configuration not stated)	i
Cc1nc2n(c1C(=O)N(C)c1ccccc1)CCC(Nc1ccc(F)cc1)C2 (configuration not stated)	i
CC(=O)N1CCN(c2nc(-c3c(C)noc3C)cc3cc(CN(C)C)oc23)CC1	7.9µM
O=C(c1ccccc1F)N1CCC(N2CCOC2=O)CC1	i
COc1ccc(CNC(=O)c2ccc3c(c2)N(Cc2ccccc2F)C(=O)c2ccccc2S3(=O)=O)cc1	i
CN(Cc1cccnc1)C1CN(C(=O)C2CCC2)C1	i

High-throughput results from PubChem.
